The numbers were not newly measured in PubChem BioAssay AID977610 (Shanghai Institute of Organic Chemistry, 2013), which cites them from elsewhere.

The data set can be described thus: PubChem AID 977610. The note with it: PDB protein-ligand complexes, literature Ki.

Among all 3,600 compounds or so, about 3,600 (100%) were called active. Cut-off not given; nearly all actives show Ki up to about 18000 µM. So high a share suggests a set chosen from earlier hits. The list shows a part of the results. Numbered stars: 1 amine (or outer) side, 2 acyl side, 3 side chain; on linkers, the order of the positions; unused ones are H or OH. Square brackets hold non-standard residues; d marks the D form. Peptide text beside a SMILES is read from it. LeuΨ(S-CHOHCH2)Ala = CC(C)C[C@H](N[*:1])[C@@H](O)C[C@@H](C)C(=O)[*:2]; Orn(CH(NH2)2) = NC(N)NCCC[C@H](N)C(=O)O; Sta = CC(C)C[C@H](N)[C@@H](O)CC(=O)O

As for `O=[N+]([O-])c1cccc2ncccc12`, the Ki (protein: PDE10A2, PDB entry 4lm1) was 590 µM (active).

In the case of `Nc1nc(N)c2cc(CNc3cc(Cl)ccc3Cl)cnc2n1`, the Ki is, setting by setting: (protein: Dihydrofolate reductase(Q35S, N64F mutants), PDB entry 3oaf) 0.0016 µM (active); (protein: human Dihydrofolate reductase, DHFR, PDB entry 4g95) 0.0244 µM (active). In the case of `CC[C@H](C)[C@H](NC(=O)[C@H](CO)NC(=O)[C@H](CCCCNC(C)=O)NC(=O)[C@H](Cc1ccccc1)NC(=O)[C@@H](NC(=O)[C@H](CCC(=O)O)NC(=O)[C@H](Cc1ccc(O)cc1)NC(=O)[C@@H](NC(=O)[C@@H](N)CCCNC(N)N)[C@@H](C)O)[C@@H](C)O)C(=O)N[C@@H](CCSC)C(=O)N[C@@H](CCCCN)C(=O)N[C@@H](CCCCN)C(=O)N[C@@H](CO)C(=O)O` (H-[Orn(CH(NH2)2)]TYETFK(Ac)SIMKKS-OH), the inhibition constant Ki (protein: Bromodomain-containing protein 4, PDB entry 2lsp) is 274 µM (active).

For `CC(C)C[C@H](NC(=O)[C@H](CC(N)=O)NC(=O)[C@@H](NC(=O)[C@H](CCC(=O)O)NC(=O)[C@H](CO)NC(=O)[C@H](Cc1c[nH]c2ccccc12)NC(=O)[C@@H](N)Cc1c[nH]c2ccccc12)C(C)C)[C@@H](O)C[C@@H](C)C(=O)N[C@@H](C)C(=O)N[C@@H](CCC(=O)O)C(=O)N[C@@H](Cc1ccccc1)C(=O)O` (H-WWSEVN[LeuΨ(S-CHOHCH2)Ala]AEF-OH), the Ki (protein: Memapsin 2(?-secretase 1), PDB entry 1xn2) is 3e-05 µM (active). Turning to `CC[C@H](C)[C@H](NC(=O)[C@H](CCC(=O)O)NC(=O)[C@H](CCC(=O)O)NC(=O)[C@@H](NC(=O)[C@@H](N)CCCCN)[C@@H](C)O)C(=O)N[C@@H](CO)C(=O)N[C@@H](CCC(=O)O)C(=O)N[C@H](C(=O)N[C@@H](CC(N)=O)C(=O)N[C@@H](CC(C)C)[C@@H](O)CC(=O)N[C@H](C(=O)N[C@@H](C)C(=O)N[C@@H](CCC(=O)O)C(=O)N[C@@H](Cc1ccccc1)C(=O)O)C(C)C)C(C)C` (H-KTEEISEVN[Sta]VAEF-OH), for the setting “protein: Memapsin 2(?-secretase 1), PDB entry 1xn3”, the Ki is 0.04 µM (active). For the molecule `O=c1ccn([C@H]2C[C@H](O)[C@@H](CNC(c3ccccc3)(c3ccccc3)c3ccccc3)O2)c(=O)[nH]1`, under “protein: Deoxyuridine 5'-triphosphate nucleotidohydrolase, putative, PDB entry 3t60”, the inhibition constant (Ki) was 0.2 µM (active). Consider `Cn1ccnc1[C@@H](NC[C@H]1O[C@@H](n2ccc(=O)[nH]c2=O)C[C@@H]1O)c1ccccc1`, for which the Ki (protein: Deoxyuridine 5'-triphosphate nucleotidohydrolase, putative, PDB entry 3t6y) is 3 µM (active). Take `CN(C[C@H]1O[C@@H](n2ccc(=O)[nH]c2=O)C[C@@H]1O)C(c1ccccc1)c1ccccc1`: the Ki (protein: Deoxyuridine 5'-triphosphate nucleotidohydrolase, putative, PDB entry 3t70) was 0.5 µM (active).

`O=c1ccn([C@H]2C[C@H](O)[C@@H](CNC(c3ccccc3)c3ccccc3)O2)c(=O)[nH]1`: for the setting “protein: Deoxyuridine 5'-triphosphate nucleotidohydrolase, putative, PDB entry 3t64”, the Ki was 0.2 µM (active). On to `COC(=O)N[C@H](C(=O)N/[N+](=C\c1ccc(-c2ccsc2)cc1)CCC[C@@]1(O)Cc2ccc(cc2)CC/C=C\NC(=O)[C@H](C(C)C)NC1=O)C(C)(C)C`, for which the inhibitory constant (Ki) (protein: HIV-1 protease, PDB entry 4cpw) is 0.0315 µM (active).

`COC(=O)N[C@H](C(=O)N/[N+](=C\c1ccc(C2=CCSC2)cc1)CCC[C@@]1(O)Cc2ccc(cc2)C/C=C\CNC(=O)[C@H](C(C)C)NC1=O)C(C)(C)C`: for the setting “protein: HIV-1 protease, PDB entry 4cpu”, the inhibition constant Ki is 0.0295 µM (active). Turning to `CCOP(=O)(COc1ccc(C[C@H](NC(=O)O[C@H]2CO[C@H]3OCC[C@H]32)[C@H](O)CN(CC(C)C)S(=O)(=O)c2ccc(OC)cc2)cc1)OCC`, the inhibition constant Ki is 0.00011 µM (active) (protein: HIV-1 Protease, PR1 E35EE (VPR1), PDB entry 4m8y) and 6.3e-05 µM (active) (protein: HIV-1 Protease, PR2 (VPR2), PDB entry 4m8x).

Regarding `CC(C)CN(C[C@@H](O)[C@H](Cc1ccccc1)NC(=O)O[C@H]1CO[C@H]2OCC[C@H]21)S(=O)(=O)c1ccc(C(N)=O)cc1`, the Ki (protein: Protease, PDB entry 4i8z) was 8.9e-06 µM (active). For the molecule `CC(C)CN(C[C@@H](O)[C@H](Cc1ccccc1)N[C@@H](O)O[C@H]1CO[C@H]2OCC[C@H]21)S(=O)(=O)c1ccc(C(=O)O)cc1`, the inhibition constant (Ki) (protein: Protease, PDB entry 4i8w) is 1.27e-05 µM (active). With `NC1NC(=O)c2[nH]cc(CN3C[C@H](CO)[C@@H](O)C3)c2N1` (stereo partly drawn), the Ki (protein: Purine nucleoside phosphorylase (W16Y, W94Y, W178Y, H257W mutation), PDB entry 4eb8) was 0.000151 µM (active). Turning to `NC1N[C@@](c2cccc(-c3cncnc3)c2)(c2ccnc(C(F)F)c2)c2cccc(F)c21` (stereo partly drawn), the Ki (protein: BETA-SECRETASE 1, PDB entry 4b05) is 0.0261 µM (active). As for `CCC(CC)O[C@@H]1C=C(C(=O)O)C[C@H](NC(N)N)[C@H]1NC(C)=O`, the inhibition constant Ki (protein: Neuraminidase, PDB entry 4ks2) was 0.00046 µM (active). Turning to `CCC(CC)O[C@@H]1CC(C(=O)O)=C[C@H](N)[C@H]1NC(C)=O`, the Ki (protein: Neuraminidase, PDB entry 4ks1) was 0.0015 µM (active).

`Cc1onc(-c2ccccc2Cl)c1C(=O)NCC(=O)O`: the Ki (protein: AmpC beta-lactamase, PDB entry 4kz5) is 10000 µM (active). With `C[C@@H](O)c1nc2cnc3[nH]ccc3c2n1C1CCC(C#N)CC1` (stereo partly drawn), the inhibitory constant (Ki) (protein: Tyrosine-protein kinase JAK1, PDB entry 4ivb) was 0.0019 µM (active) and the inhibitory constant (Ki) (protein: Tyrosine-protein kinase JAK2, PDB entry 4iva) is 0.0684 µM (active). Take `C[C@@H](O)c1nc2cnc3[nH]ccc3c2n1C1CCC(CC#N)CC1` (stereo partly drawn): the inhibitory constant (Ki) (protein: Tyrosine-protein kinase JAK1, PDB entry 4ivc) was 0.0001 µM (active). For `COc1ccc(C2CCCC3N=C(Nc4ccc(N5CCN(C)CC5)cc4)NN32)cc1` (stereo not drawn), for the setting “protein: Tyrosine-protein kinase JAK2, PDB entry 4jia”, the inhibition constant Ki was 0.0006 µM (active).

Consider `CC(=O)N[C@H]1[C@H]([C@H](O)[C@H](O)CO)OC(C(=O)O)C[C@@H]1O` (stereo partly drawn), for which the Ki was 1230 µM (active) (protein: Trypanosoma cruzi trans-sialidase, PDB entry 1ms0) and 140 µM (active) (protein: human cytosolic sialidase Neu2, PDB entry 1vcu). For the molecule `CC(=O)N[C@H]1[C@H]([C@H](O)[C@H](O)CO)OC(C(=O)O)C[C@@H]1NC(N)N` (stereo partly drawn), for the setting “protein: Human Sialidase Neu2, PDB entry 2f0z”, the Ki is 17 µM (active). As to `CC(=O)N[C@H]1[C@H]([C@H](O)[C@H](O)CO)O[C@@H](C(=O)O)C[C@@H]1N=C(N)N`, under “protein: Neuraminidase from the B-Lyon-CHU-15.216-2011 virus, PDB entry 4cpz”, the inhibition constant Ki is 0.0209 µM (active). `CCC(CC)(NC(=O)C(C)C)C(=O)N[C@@H](CCCNC(N)N)C(=O)NC1(C(=O)NC(c2ccccc2)c2ccccc2)CCCC1`: where the note is “protein: WD repeat-containing protein 5, PDB entry 4gm3”, the inhibition constant (Ki) is 0.001 µM (active).

Consider `CCC(CC)(NC(=O)C(C)C)C(=O)N[C@@H](CCCNC(N)N)C(=O)NC1(C(=O)NC(c2ccc(F)cc2)c2ccc(F)cc2)CCCC1`, for which the inhibition constant Ki (protein: WD repeat-containing protein 5, PDB entry 4gm8) was 0.001 µM (active). On to `C[C@](COC(=O)CCCCC(=O)O)([C@@H](NCCC=O)C(=O)O)S(=O)O`, for which the Ki (protein: SHV-1 beta-lactamase, PDB entry 4mbf) is 1.7 µM (active).

With `C[C@H](C(=O)O)c1ccc2c(c1)[nH]c1ccc(Cl)cc12`, under “protein: E. coli sliding clamp, DNA polymerase III subunit beta, PDB entry 4mjr”, the Ki is 283 µM (active).

As a reminder, the Ki is the dissociation constant of the complex between target and ligand, obtained from inhibition or displacement.
